Screen size: about 5,500 compounds; about 2,000 (36%) were called active. Roughly 18% stayed inconclusive and do not appear here. Rule as the data show it: active = normalized growth mostly below about 0.91 (no sharp cut-off); inconclusive = no clear call, values can overlap the other calls; inactive = mostly above about 0.92. Some of the results follow.
Test: chemical genetic growth profiling, strain panel (AID 1159580);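 also: tested at 20 µM; growth read once vehicle control cultures reached saturation at 30 °C; 1 = growth at the plate median or of vehicle wells; lower values mean less growth of the strain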
Conditions: S. cerevisiae deletion strains, growth OD
[1] = locus YJL095W, strain BCK1, stronger effect = lower value

Measured: normalized growth

COc1cc(O)c(C(=O)c2ccccc2)cc1O
active: locus YDR392W, strain spt3, stronger effect = lower value 0.705 | locus YER155C, strain BEM2 (second series), stronger effect = lower value 0.764 | locus YLR262C, strain YPT6 (second series), stronger effect = lower value 0.768
inactive: locus YAL013W, strain DEP1, stronger effect = lower value 1.02 | locus YAL021C, strain ccr4, stronger effect = lower value 1.01 | locus YAL026C, strain drs2, stronger effect = lower value 0.963 | locus YAL030W, strain snc1, stronger effect = lower value 1.01 | locus YBL061C, strain skt5, stronger effect = lower value 1.01 | locus YBR009C, strain hhf1, stronger effect = lower value 0.969 | locus YBR021W, strain FUR4, stronger effect = lower value 1.07 | locus YBR023C, strain chs3, stronger effect = lower value 0.985 | locus YBR171W, strain sec66, stronger effect = lower value 1.01 | locus YBR229C, strain ROT2, stronger effect = lower value 1.02 | locus YBR231C, strain swc5, stronger effect = lower value 1.01 | locus YBR279W, strain paf1, stronger effect = lower value 0.988 | locus YCL011C, strain gbp2, stronger effect = lower value 0.971 | locus YCL016C, strain dcc1, stronger effect = lower value 0.965 | locus YCL029C, strain bik1, stronger effect = lower value 0.978 | locus YCL069W, strain vba3, stronger effect = lower value 0.996 | locus YCR088W, strain abp1, stronger effect = lower value 1 | locus YDL005C, strain med2, stronger effect = lower value 1.01 | locus YDL035C, strain GPR1, stronger effect = lower value 1.07 | locus YDL040C, strain nat1, stronger effect = lower value 1 | locus YDL074C, strain BRE1, stronger effect = lower value 1.01 | locus YDL101C, strain DUN1, stronger effect = lower value 0.998 | locus YDL185W, strain tfp1, stronger effect = lower value 0.972 | locus YDL192W, strain arf1, stronger effect = lower value 0.971 | locus YDR001C, strain nth1, stronger effect = lower value 1.02 | locus YDR069C, strain doa4, stronger effect = lower value 1.02 | locus YDR101C, strain arx1, stronger effect = lower value 1.01 | locus YDR137W, strain rgp1, stronger effect = lower value 0.857 | locus YDR159W, strain sac3, stronger effect = lower value 0.973 | locus YDR162C, strain NBP2, stronger effect = lower value 1.02 | locus YDR195W, strain ref2 1.03 | locus YDR297W, strain sur2, stronger effect = lower value 0.99 | locus YDR318W, strain mcm21, stronger effect = lower value 0.963 | locus YDR334W, strain swr1, stronger effect = lower value 1.03 | locus YDR335W, strain msn5, stronger effect = lower value 0.988 | locus YDR388W, stronger effect = lower value 0.979 | locus YDR502C, strain sam2, stronger effect = lower value 0.965 | locus YEL003W, strain gim4, stronger effect = lower value 0.985 | locus YEL037C, strain rad23, stronger effect = lower value 1.01 | locus YEL061C, strain CIN8 (second series), stronger effect = lower value 1.01 | locus YEL061C, strain CIN8, stronger effect = lower value 1.03 | locus YER015W, strain faa2, stronger effect = lower value 0.966 | locus YER016W, strain bim1, stronger effect = lower value 1 | locus YER110C, stronger effect = lower value 0.964 | locus YER111C, strain swi4, stronger effect = lower value 1.02 | locus YER155C, strain BEM2, stronger effect = lower value 1.01 | locus YER167W, strain BCK2, stronger effect = lower value 1 | locus YFR010W, strain ubp6, stronger effect = lower value 1.03 | locus YGL078C, strain dbp3, stronger effect = lower value 0.937 | locus YGL086W, strain mad1, stronger effect = lower value 0.974 | locus YGL167C, strain pmr1, stronger effect = lower value 0.999 | locus YGL173C, strain kem1, stronger effect = lower value 1 | locus YGL227W, strain vid30, stronger effect = lower value 1.01 | locus YGL240W, strain doc1, stronger effect = lower value 0.944 | locus YGL248W, strain PDE1, stronger effect = lower value 1.05 | locus YGL253W, strain hxk2, stronger effect = lower value 1.04 | locus YGR135W, strain pre9, stronger effect = lower value 0.923 | locus YGR252W, strain gcn5, stronger effect = lower value 1 | locus YHR013C, strain ard1, stronger effect = lower value 1.05 | locus YHR027C, strain rpn1, stronger effect = lower value 1.02 | locus YHR079C, strain IRE1 (second series), stronger effect = lower value 0.959 | locus YHR094C, strain hxt1, stronger effect = lower value 0.974 | locus YHR129C, strain ARP1, stronger effect = lower value 1.02 | locus YHR142W, strain chs7, stronger effect = lower value 1.01 | locus YHR200W, strain rpn10, stronger effect = lower value 0.968 | locus YIL066C, strain RNR3, stronger effect = lower value 1.03 | locus YIL073C, strain SPO22, stronger effect = lower value 1 | locus YIL125W, strain kgd1, stronger effect = lower value 1 | locus YIR030C, strain dcg1, stronger effect = lower value 0.976 | locus YJL092W, strain hpr5, stronger effect = lower value 1.01 | locus YJL095W, strain BCK1 (second series), stronger effect = lower value 0.996 | [1] 0.978 | locus YJL115W, strain asf1, stronger effect = lower value 1.02 | locus YJL129C, strain trk1, stronger effect = lower value 0.948 | locus YJL134W, strain LCB3, stronger effect = lower value 1 | locus YJL154C, strain vps35, stronger effect = lower value 1.02 | locus YJL164C, strain tpk1, stronger effect = lower value 0.958 | locus YJL166W, strain qcr8, stronger effect = lower value 0.993 | locus YJL168C, strain set2, stronger effect = lower value 0.989 | locus YJL187C, strain SWE1 (second series), stronger effect = lower value 0.993 | locus YJL187C, strain SWE1, stronger effect = lower value 0.996 | locus YKL009W, strain mrt4, stronger effect = lower value 0.892 | locus YKL068W, stronger effect = lower value 0.982 | locus YKL085W, strain MDH1 (second series), stronger effect = lower value 0.97 | locus YKL085W, strain MDH1, stronger effect = lower value 0.97 | locus YKL160W, strain elf1, stronger effect = lower value 0.945 | locus YKR001C, strain vps1, stronger effect = lower value 1.01 | locus YKR026C, strain gcn3, stronger effect = lower value 1.02 | locus YKR091W, strain srl3, stronger effect = lower value 1.01 | locus YLL001W, strain dnm1, stronger effect = lower value 0.951 | locus YLL026W, stronger effect = lower value 1.01 | locus YLL041C, strain sdh2, stronger effect = lower value 1.01 | locus YLR027C, strain aat2, stronger effect = lower value 1.01 | locus YLR039C, strain RIC1, stronger effect = lower value 0.963 | locus YLR058C, strain SHM2, stronger effect = lower value 1.01 | locus YLR102C, strain apc9, stronger effect = lower value 0.97 | locus YLR221C, strain rsa3, stronger effect = lower value 0.988 | locus YLR258W, strain gsy2, stronger effect = lower value 0.962 | locus YLR268W, strain sec22, stronger effect = lower value 0.976 | locus YLR320W, strain mms22, stronger effect = lower value 0.944 | locus YLR330W, strain CHS5, stronger effect = lower value 1.02 | locus YLR342W, strain FKS1, stronger effect = lower value 0.993 | locus YLR357W, strain rsc2, stronger effect = lower value 0.994 | locus YLR370C, strain arc18, stronger effect = lower value 1 | locus YLR371W, strain rom2, stronger effect = lower value 0.966 | locus YLR384C, strain iki3, stronger effect = lower value 0.996 | locus YLR418C, strain cdc73, stronger effect = lower value 1.03 | locus YML016C, strain PPZ1, stronger effect = lower value 1.01 | locus YML032C, strain rad52, stronger effect = lower value 0.967 | locus YML120C, strain ndi1, stronger effect = lower value 0.965 | locus YML124C, strain tub3, stronger effect = lower value 0.97 | locus YMR058W, strain fet3, stronger effect = lower value 1.02 | locus YMR078C, strain ctf18, stronger effect = lower value 0.952 | locus YMR125W, strain sto1, stronger effect = lower value 1.01 | locus YMR129W, stronger effect = lower value 1 | locus YMR205C, strain PFK2, stronger effect = lower value 0.991 | locus YMR223W, strain ubp8, stronger effect = lower value 0.932 | locus YMR231W, strain pep5, stronger effect = lower value 1.01 | locus YMR307W, strain GAS1, stronger effect = lower value 1.19 | locus YNL067W, strain RPL9B, stronger effect = lower value 1.01 | locus YNL071W, strain lat1, stronger effect = lower value 0.982 | locus YNL209W, strain ssb2, stronger effect = lower value 0.947 | locus YNL233W, strain BNI4, stronger effect = lower value 1.04 | locus YNL248C, strain rpa49, stronger effect = lower value 1.03 | locus YNL250W, strain rad50, stronger effect = lower value 0.924 | locus YNL271C, strain bni1, stronger effect = lower value 0.951 | locus YNL298W, strain CLA4, stronger effect = lower value 0.995 | locus YNL307C, strain MCK1, stronger effect = lower value 0.971 | locus YNL322C, strain KRE1 (second series), stronger effect = lower value 0.973 | locus YNR049C, strain mso1, stronger effect = lower value 1.03 | locus YNR052C, strain pop2, stronger effect = lower value 0.96 | locus YOL012C, strain htz1 1.3 | locus YOL147C, strain pex11, stronger effect = lower value 0.979 | locus YOR001W, strain rrp6, stronger effect = lower value 0.995 | locus YOR061W, strain CKA2, stronger effect = lower value 1.01 | locus YOR069W, strain VPS5, stronger effect = lower value 0.999 | locus YOR070C, strain gyp1, stronger effect = lower value 0.983 | locus YOR080W, strain dia2, stronger effect = lower value 1.02 | locus YOR083W, strain WHI5, stronger effect = lower value 0.933 | locus YOR106W, strain vam3, stronger effect = lower value 0.917 | locus YOR136W, strain idh2, stronger effect = lower value 0.977 | locus YOR144C, strain elg1, stronger effect = lower value 0.976 | locus YOR184W, strain ser1, stronger effect = lower value 1.07 | locus YOR265W, strain rbl2, stronger effect = lower value 1.01 | locus YOR270C, strain vph1, stronger effect = lower value 0.974 | locus YOR290C, strain snf2, stronger effect = lower value 0.946 | locus YOR316C, strain cot1, stronger effect = lower value 0.958 | locus YPL051W, strain arl3, stronger effect = lower value 0.924 | locus YPL078C, strain atp4, stronger effect = lower value 0.952 | locus YPL106C, strain sse1, stronger effect = lower value 0.943 | locus YPL240C, strain hsp82, stronger effect = lower value 0.997 | locus YPR119W, strain clb2, stronger effect = lower value 0.95 | locus YPR141C, strain kar3, stronger effect = lower value 0.96 | locus YPR163C, strain tif3, stronger effect = lower value 0.94 | locus YPR167C, strain met16, stronger effect = lower value 0.953 | strain wtn01, stronger effect = lower value 0.998

COc1ccc(C(C)=O)c(O)c1
inactive: locus YHR030C, strain SLT2, stronger effect = lower value 0.966 | locus YHR079C, strain IRE1, stronger effect = lower value 0.965 | [1] 0.968 | locus YJR066W, strain TOR1, stronger effect = lower value 0.905 | locus YLR113W, strain HOG1, stronger effect = lower value 0.96 | locus YNL183C, strain NPR1, stronger effect = lower value 0.892 | locus YOR231W, strain MKK1, stronger effect = lower value 0.968 | locus YPL256C, strain CLN2, stronger effect = lower value 0.957
